HCMV inh – inhibitors of human cytomegalovirus; HFF cells, HCMV-luciferase reporter, 72 h; hits give low values; activity change, negative = inhibition, % at 57.5 µM; actives 4.5% (n = 410,000); in the data active = activity change below about -60%; inconclusive = no clear call, values can overlap the other calls; inactive = above about -39%
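Human foreskin fibroblasts infected with luciferase-reporter HCMV at MOI 1 PFU/cell, compounds at two doses. Luciferase measured 72 h post infection; normalized to buffer-only basal and Salinomycin (10uM) controls.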
Lassa entry inh – Lassa virus entry inhibition. Lassa virus pseudotype entry inhibition, cell reporter. Potency, µM (series often up to 37.9 µM), for inactives: top-dose activity change, negative = inhibition, actives largely listed as inhibitors. actives 1.2% (n = 300,000). AID 540256; calls by dose curve; tested in HEK293 cells; also: potency is read from the fitted curve at half-maximal effect; nearly all actives have a fitted effect of over 50% in size
MARV entry inh – blocks Marburg virus binding to or entry into cells | Marburg virus pseudotyped entry inhibition, cell reporter | Potency, µM (titrated, usually from 37.8 µM), inactives show top-dose activity change, negative = inhibition, most hits filed as inhibitors | actives 1.8% (n = 300,000) | AID 540276; calls by dose curve; tested in HEK293 cells; also: potency is read from the fitted curve at half-maximal effect
FMDV inh – foot and mouth disease virus antiviral activity | FMDV antiviral cell-based qHTS | actives 1.2% (n = 410,000) | Potency, µM (series often up to 57.9 µM), inactives show at the top dose activity change, negative = inhibition, most hits filed as inhibitors; calls by dose curve; tested in HEK293T cells; also: read-out not given here; potency is read from the fitted curve at half-maximal effect; nearly all actives have a fitted effect of over 45% in size
The depositor's hits bear a star; ? = inconclusive; . = no result given; [ ] = another dose, or the depositor's remark. The list is not random: actives were taken first. Their share in the collection is about 6.2%. % is scaled to controls: 0 for no effect and ±100 for the full control effect.

SMILES | HCMV inh | Lassa entry inh | MARV entry inh | FMDV inh
Nc1cnn(C2OC(CO)C(O)C2O)c(=O)n1 (stereo unspecified) | -63.5* | ? | ? | -20.0%
CCCCc1ccc(NS(=O)(=O)c2ccc(N3CCCCS3(=O)=O)cc2)cc1 | 12.3 | -21.0%[46.1 µM] | . | 17.9%
CCOc1cc(S(=O)(=O)NCCc2c(C)[nH]c3ccc(C)cc23)ccc1F | 5.7 | ? | . | 19.2%
O=C(NNC(=O)OCc1ccccc1)OCc1ccccc1 | -98.9* | ? | ? | 17.6%
CCOC(=O)c1c(S(=O)(=O)N2CCC(C(=O)NCc3cccc(OC)c3)CC2)c(C)n(C)c1C | 10.2 | 11.8%[46.1 µM] | . | -15.8%
COc1ccc2cc(CN(C(=O)c3cc(C)nn3C)C3CC3)c(-c3ccc(Cl)cc3)nc2c1 | . | . | . | -18.9%
C[C@H](O)C#Cc1ccc2c(c1)O[C@@H](CN(C)Cc1ccc(-c3ccccc3)cc1)[C@H](C)CN([C@@H](C)CO)S2(=O)=O | -81.8* | . | . | ?
Cc1cccc(C(=O)Nc2ccccc2NC(=O)c2cccc(C)c2)c1 | -61.5* | 9.8%[46.1 µM] | -5.2%[46.1 µM] | -21.6%
CC1(C)CC(N2CCOCC2)=CC(=[N+]2CCOCC2)C1 | ? | -6.3% | ? | -9.0%
C[C@H](CO)N1C[C@H](C)[C@@H](CN(C)C)Oc2c(NS(=O)(=O)c3ccc(F)cc3)cccc2C1=O | -73.0* | . | . | 2.7%
N[C@@H](Cn1ccc(=O)c(O)c1)C(=O)O | . | ? | 1.2% | .
O=C(Nc1nc(-c2ccc(F)c(F)c2)cs1)c1ccc(OCC2CCCO2)cc1 (stereo unspecified) | -69.3* | -23.0% | ? | 2µM*
COc1ccccc1C1CN(CCNC(=O)c2ccccc2Cl)Cc2ccccc2O1 (stereo unspecified) | . | . | . | 8.2%
Cc1ccc(O)c(NC(=O)CCS(=O)(=O)c2nc(-c3cccs3)cc(C(F)(F)F)n2)c1 | -99.8* | ? | -23.0%[46.1 µM] | ?
CC1(C(=O)NCc2ccccc2)CSCC(=O)N1CCc1c[nH]c2ccccc12 (stereo unspecified) | 16.9 | . | . | -1.0%
CC(NC(=S)NC1CCC(C(C)(C)C)CC1)c1ccccc1 (stereo unspecified) | -81.7* | . | . | -2.5%
O=C(NCCN1CCOCC1)c1cnn(-c2nccc(-c3ccccc3F)n2)c1C1CC1 | . | . | . | 40.4%
Cc1ccc([N+](=O)[O-])cc1NC(=O)Cc1ccc(F)cc1 | -20.4 | -9.9% | -1.5% | -19.6%
O=C(CCNC(=O)c1ccccc1)NC1CCCc2ccccc21 (stereo unspecified) | -26.1 | -5.1% | ? | 3.3%
c1ccc2c(CN3CCCCCC3)c[nH]c2c1 | -77.2* | -14.9% | ? | 0.0%
Cc1nc(Nc2ccc(O)cc2)c2c3c(sc2n1)CCCC3 | -75.9* | ? | ? | -21.3%
FC(F)(F)c1ccccc1CN1CCN(Cc2ccccc2)CC1 | 15.5 | -20.1% | ? | .
c1ccc(-c2csc(Nc3ccc4c(c3)OCCO4)n2)cc1 | 54.1 | 10µM* | ? | -18.9%
CCOC(=O)Cc1csc(NC(=O)COc2ccc(N(C)S(=O)(=O)c3cccs3)cc2)n1 | 11.4 | -28.0% | ? | 25.1µM*
CCc1nc2ccc(C(=O)NCCNC(C)=O)cn2c1N(C)Cc1ccc(OC)cc1 | 13.4 | . | . | -12.5%
SMILES | HCMV inh | Lassa entry inh | MARV entry inh | FMDV inh
Cc1cccc(Cn2c(CN3CCCC(C)C3)nc3c2c(=O)n(C)c(=O)n3C)c1 (stereo unspecified) | 1.7 | 13.6%[46.1 µM] | 16.3%[46.1 µM] | -16.4%
COc1ccc(N2CCN(Cc3nc(N)nc(Nc4ccccc4OC)n3)CC2)cc1 | -2.2 | ? | 18.3µM* | -17.9%
CCc1cccc(C)c1Nc1c(-c2cccs2)nc2nc(C)cc(C)n12 | -1.9 | -0.8%[46.1 µM] | -8.5%[46.1 µM] | -14.5%
CCN(c1ccccc1)S(=O)(=O)c1ccc2[nH]cc(C(=O)NC3CCCCC3)c(=O)c2c1 | -101.8* | ? | . | -24.0%
O=C(c1cccc(F)c1)N1CCC2(CCCN(c3ncccn3)C2)CC1 | . | . | . | -0.8%
CC1=CC(=O)CC(C)(C)C1(O)/C=C/C(C)=C\C(=O)O (stereo unspecified) | . | . | . | -6.5%
Cc1ccc(NC(=O)Cn2c(=O)n(Cc3ccccc3)c(=O)c3c(C)c(C(=O)N(C)C)sc32)c(C)c1 | -22.6 | 18.2%[46.1 µM] | . | -10.7%
CCC(=O)c1c(NCCc2ccccc2)cc(C)oc1=O | -98.2* | 0.6% | 0.8% | -18.4%
OC1(c2ccccc2)CCN(Cc2ccccc2)C2CCCCC21 (stereo unspecified) | -32.3 | ? | 8.91µM* | -28.3%
Cc1ccc(C(C)NC(=S)NC2CCCCC2)cc1C (stereo unspecified) | -75.2* | . | . | .
CC(=O)c1c(C)[nH]c(C(=O)OCC(=O)N2CCN(S(=O)(=O)c3ccc(C)cc3)CC2)c1C | 47.5 | . | . | -28.0%
CSc1nc2sc3c(c2c(=O)[nH]1)CC[C@@H](C)C3 | . | . | 22.7% | .
Cc1ccc(S(=O)(=O)c2nc(-c3ccccc3F)oc2N2CC(C)OC(C)C2)cc1 (stereo unspecified) | -20.3 | 15.8µM* | -17.1% | 26.8%
COC(=O)c1[nH]c2cc(C)ccc2c1NC(=O)CN1CCc2cc(OC)c(OC)cc2C1 | . | ? | ? | 22.4µM*
CC(C)(C)c1ccc(/C=C(\c2nc3ccccc3[nH]2)S(=O)(=O)c2ccccc2)cc1 | . | . | . | 20µM*
COc1ccccc1CNC(=O)C1CCN(c2nc3ccc(Cl)cc3[nH]2)CC1 | 0.0 | 3.7%[46.1 µM] | . | -6.2%
CCN(CC)S(=O)(=O)c1ccc(NCCCn2ccnc2)c([N+](=O)[O-])c1 | -62.2* | -24.9%[46.1 µM] | ? | -12.2%
COc1ccccc1N(CC(=O)NCCSCc1ccco1)S(=O)(=O)c1ccccc1 | -28.2 | -2.9% | ? | -23.7%
O=C1NC[C@H](CCCCN2C[C@@H](Cc3ccccc3)N(CC3CCCCC3)C(=O)C2=O)N(CCC2CCCCC2)C1=O | -12.4 | . | . | -2.8%
CC(C)Oc1ccccc1OC1(C)CCN(Cc2ccc(OC(F)(F)F)cc2)C1 (stereo unspecified) | 0.6 | . | . | -21.8%
CCOC(=O)c1cc(/C(C)=N/OC(=O)c2ccc(C(C)(C)C)cc2)on1 | -11.2 | . | . | -16.0%
CCN(CC)Cc1ccc(Nc2ccnc3cc(Cl)ccc23)cc1O | . | . | . | -12.4%
O=C(NC1CC1)c1cccc(NC(=O)c2cn3ccccc3n2)c1 | 17.0 | 5.1% | ? | 2.9%
C=C1CC(Cn2cc(Br)c(=O)[nH]c2=O)(c2ccc(-c3ccccc3)cc2)OC1=O (stereo unspecified) | -96.9* | ? | ? | ?
COc1ccc(-c2nc(-c3ccc4c(c3)OCO4)[nH]c2-c2ccc(OC)cc2)cc1 | -101.6* | ? | ? | ?
SMILES | HCMV inh | Lassa entry inh | MARV entry inh | FMDV inh
O=C(NCCN1CCN(c2cccc(Cl)c2)CC1)c1ccc(CSc2nc3ccncc3[nH]2)cc1 | -79.4* | ? | ? | -21.7%
O=C(Nc1nc2ccc(F)cc2s1)C1=NN(c2ccccc2)C(=O)CC1 | 39.9 | 12.8% | 14.4% | 0.0%
CC(=O)N1CCCc2ccc(NC(=O)c3ccc(OC(C)C)cc3)cc21 | -60.5* | ? | . | 11.2µM*
CN(CCO)C(=O)c1cn(C2CCN(Cc3cccc(C(F)(F)F)c3)CC2)nn1 | . | . | . | -9.7%
CCN(CC)CCn1c(=N)n(CC(=O)c2ccc(Br)s2)c2ccccc21 | -97.4* | ? | 7.08µM* | -24.7%
CCC1CCCCN1C(=O)CSc1nc2c([nH]c3ccccc32)c(=O)n1-c1ccc(OC)cc1 (stereo unspecified) | -13.0 | -13.1%[46.1 µM] | . | -0.6%
